About 1,000 (0.32%) of roughly 310,000 compounds were called active. Only a sample is shown. Potency and affinity values are given separately. A number with no mark means an inactive call. How the calls were made is not given here.

Our source for the inhibition values is PubChem BioAssay AID1850 (Southern Research Specialized Biocontainment Screening …, 2009).

The test can be described thus: PhoP regulon inhibitors, Salmonella typhi PhoP promoter GFP reporter, confirmatory (AID 1850).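 Further: 0% = induced wells with vehicle and 100% = uninduced wells.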 The following applies: fluorescence, 4 h, at 50 µM, hits give high values.
As usually defined, the inhibition is the change of the read-out against control, counted positive when it falls. With `COc1cc(C(=O)NCC(=O)N/N=C(\C)Cc2ccccc2)cc(OC)c1OC`, the inhibition is 8.05%. Under `Cc1cccc(CC(C)NC(=O)c2cc(COc3ccc(C)c(C)c3)on2)n1` (configuration not stated) stands -0.63%; under `CCN(CC(=O)N1CCC(C(N)=O)CC1)S(=O)(=O)c1ccc(Cl)cc1`, -8.55%. Consider `Cc1ccc(-c2noc(CSc3nnc(CCc4ccccc4)n3-c3ccccc3)n2)cc1`, for which the inhibition is -7.22%.

With `CCCCc1ccc(NC(=O)Nc2c(C)n(C)n(-c3ccccc3)c2=O)cc1`, the inhibition is -5.72%. `O=C(NNC(=O)C1C2C=CC(C2)C1C(=O)O)c1cc(Cl)ccc1O` (configuration not stated): the inhibition is -4.67%.

For the compound `COc1cc(C2NCCc3c2[nH]c2ccccc32)ccc1OC(C)C` (configuration not stated), the inhibition was -4.21%.

Regarding `COc1ccc(C2NCCc3c2[nH]c2ccccc32)cc1CSc1nc2ccccc2s1` (configuration not stated), the inhibition is -3.05%.

Turning to `CC(=O)N1CCN(S(=O)(=O)c2cccc(C(=O)NNC(=O)COc3ccc(Cl)cc3C)c2)CC1`, the inhibition was 3.91%. The result for `COc1ccc(Cn2c(O)c(/C=N/NC(=O)c3ccccc3O)c(=O)[nH]c2=O)cc1` reads -3.02%; that for `Cc1ccccc1NC(=S)NCC(c1cccnc1)N(C)C` (configuration not stated), 4.06%. In the case of `CSc1ccc(CN2CCc3c([nH]c4ccccc34)C2)cc1`, the inhibition is 2.22%.

`Clc1cccc(CN2CCc3c([nH]c4ccccc34)C2)c1`: the inhibition is 1.94%.

As to `COc1ccccc1CN1CCc2c([nH]c3ccccc23)C1`, the inhibition is 3.76%. The result for `Cc1cccc(CN2CCc3c([nH]c4ccccc34)C2)c1` reads 8.05%; that for `O=C(C1CCCN(S(=O)(=O)c2cccc3nonc23)C1)N1CCC(Cc2ccccc2)CC1` (configuration not stated), -9.59%; that for `CS(=O)(=O)c1ccc(Cl)c(C(=O)NC2CCSc3ccccc32)c1` (configuration not stated), 12.6%. For the compound `COc1ccccc1/C=N/NC(=O)c1ccc(-c2ccccc2)cc1`, the inhibition was -0.08%. The result for `COc1ccc(C2CC(=O)C3=C(C2)Nc2ccccc2NC3c2coc3ccccc3c2=O)cc1OC` (configuration not stated) reads -2.61%; that for `COc1cccc2c(N/N=C/c3ccccc3)cc(C)nc12`, 0.63%. In the case of `Cc1ccc2nc(C)cc(N/N=C/c3cccc(O)c3)c2c1`, the inhibition is -4.26%. Consider `COc1ccc(/C=N/Nc2cc(C)nc3ccc(OC)cc23)c(OC)c1`, for which the inhibition was 0.09%. As for `CC(=O)c1ccc(Nc2cc(C)nc3c(C)cc(C)cc23)cc1`, the inhibition is 7.05%. The result for `COc1ccc2nc(C)cc(N/N=C/c3ccc(F)cc3)c2c1` reads -3.4%; that for `COc1ccc(Nc2cc(C)nc3c(C)cccc23)cc1OC`, -3.72%. The result for `Cc1ccc(Nc2cc(C)nc3ccccc23)c(C)c1` reads 10.4%. `Cc1cc(Nc2ccc(C)c(C)c2)c2ccccc2n1`: the inhibition was -4.07%.
